Measured values from PubChem BioAssay (NCI).
This is part of a sample that, as a whole, favours compounds with a hit. Of some 83,000 tested, about 20% had one in any assay.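 A percent growth of 40 corresponds to 60% growth inhibition; 0 means no net growth; -100 means all cells died. Active threshold: below 10.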 Active and inactive are the calls of the source.

Legend:
Assay in all cases: NCI-60 one-dose screen, 48 h (100 = growth as untreated, 0 = no growth, -100 = all killed)
Settings in all cases: 10 µM
[1] = test system: 786-0 renal
[2] = test system: MALME-3M melanoma
[3] = test system: SF-268 CNS
[4] = test system: SF-295 CNS
[5] = test system: UACC-257 melanoma
[6] = test system: UACC-62 melanoma
[7] = test system: SK-MEL-28 melanoma
[8] = test system: SK-MEL-2 melanoma
[9] = test system: EKVX NSCLC
[10] = test system: SN12C renal
[11] = test system: UO-31 renal
[12] = test system: TK-10 renal
[13] = test system: ACHN renal
[14] = test system: CAKI-1 renal
[15] = test system: A498 renal
[16] = test system: OVCAR-8 ovarian
[17] = test system: OVCAR-5 ovarian
[18] = test system: IGROV1 ovarian
[19] = test system: OVCAR-3 ovarian
[20] = test system: HS 578T breast

Measured: growth

CC1[C@H]2[C@H](C[C@H]3[C@@H]4CC=C5c6sc(Nc7cccc(Cl)n7)nc6CC[C@]5(C)[C@H]4CC[C@@]32C)O[C@]12CC[C@@H](C)CO2 (stereo not given in full)
inactive: [1] 105% | [2] 117% | [3] 86.9% | [4] 109% | [5] 82% | [6] 54.5% | [7] 100% | [8] 76.9% | [9] 83.8% | [10] 94.5% | [11] 85.4% | [12] 171% | [13] 96.4% | [14] 84.8% | [15] 92.6% | [16] 74.2% | [17] 113% | [18] 99.2% | [19] 93.7% | [20] 106%

COc1ccc2[nH]cc(-c3nc(N)nnc3-c3cn(C)c4ncc(Br)cc34)c2c1
inactive: [1] 12.8% | [2] 28.7% | [3] 12.9% | [4] 17% | [5] 39% | [6] 14.2% | [7] 37.5% | [8] 36.2% | [9] 35.1% | [10] 17.8% | [12] 11% | [13] 10.2% | [17] 20.6% | [20] 28.2%
active: [11] 3.12% | [14] -0.341% | [15] -21.6% | [16] 1.18% | [18] 3.82% | [19] -0.754%

COC(=O)CNC(=O)COc1c(OC)c(OC)cc2oc(-c3cccc(C(=O)Nc4ccc(Cl)cc4)c3)cc(=O)c12
active: [1] -24.3% | [2] -26.1% | [16] -69% | [20] -3.95%
inactive: [3] 21.9% | [4] 21.4% | [5] 58.7% | [6] 12.7% | [7] 20.5% | [8] 12.7% | [9] 64.1% | [10] 41% | [11] 66.5% | [12] 130% | [13] 47.2% | [14] 55.8% | [15] 119% | [17] 90.7% | [18] 58.4% | [19] 55.6%

Nc1nnc(-c2c[nH]c3ncc(Br)cc23)c(-c2c[nH]c3ccc(Br)cc23)n1
inactive: [1] 36.2% | [2] 56.1% | [3] 46% | [4] 44.7% | [5] 71% | [6] 24.4% | [7] 45.6% | [9] 46.2% | [10] 46.9% | [11] 32.6% | [12] 67.8% | [13] 37.3% | [14] 28.1% | [16] 34% | [17] 62.1% | [18] 36.5% | [20] 24.7%
active: [8] 7.13% | [15] -13% | [19] 4.38%

O=[N+]([O-])c1cccc(-c2nnc3c(/C=C/c4ccccc4O)nc4ccccc4n23)c1
inactive: [1] 77.7% | [2] 86.5% | [3] 77.7% | [4] 62.5% | [5] 59.5% | [6] 16% | [7] 38.2% | [8] 84.1% | [9] 54.2% | [10] 63.4% | [11] 41.8% | [12] 112% | [13] 35.8% | [14] 40.6% | [15] 89.4% | [16] 58.1% | [17] 81.4% | [18] 68.8% | [19] 69.1% | [20] 30.7%

COc1cc(C2CC(c3ccccc3)=Nc3c(N)nc(N)nc3N2)ccc1Oc1nc(NCCO)nc(N2CCOCC2)n1 (stereo not given)
inactive: [1] 89.2% | [2] 93.3% | [3] 88.8% | [4] 105% | [5] 101% | [6] 97.1% | [7] 100% | [8] 99.7% | [9] 97.6% | [10] 94.8% | [11] 94.2% | [12] 110% | [13] 103% | [14] 93.9% | [15] 113% | [16] 102% | [17] 107% | [18] 93% | [19] 109% | [20] 78.9%

COc1cc(Nc2nc(O)c(/C=C3\C=Nc4ccccc43)s2)cc(OC)c1OC
active: [1] -73.1% | [2] -30.1% | [3] -38.2% | [4] -73.4% | [5] 4.51% | [6] -65.9% | [7] -34.5% | [8] -70.6% | [9] -41.8% | [10] -88% | [11] -48.9% | [12] -35% | [13] -2.09% | [14] -69.3% | [15] -76.1% | [16] -49.8% | [17] -52.5% | [18] -40.2% | [19] -77% | [20] -20.2%

C#C[C@]1(O)CC[C@H]2[C@@H]3CC=C4c5sc(Nc6ccc(C(F)(F)F)cn6)nc5CC[C@]4(C)[C@H]3CC[C@@]21C
active: [1] -72.4% | [2] -13.1% | [4] -68.8% | [5] -3.66% | [6] -45.9% | [7] -16.5% | [8] -26.8% | [9] -3.2% | [10] 7.3% | [11] -23.8% | [13] 0.62% | [14] 0.3% | [15] -15.8% | [16] -8.07% | [17] 9.25% | [18] 8.57% | [19] -35.8% | [20] -6.11%
inactive: [3] 23.2% | [12] 12.9%

COc1ccccc1-n1cc(C#N)c(N)c1C(=O)c1ccc(Cl)cc1Cl
inactive: [1] 52.8% | [2] 37.6% | [3] 47.3% | [4] 19.9% | [5] 52.7% | [6] 26.9% | [7] 57.5% | [9] 29.6% | [10] 35% | [11] 42.4% | [12] 55.8% | [13] 48.3% | [14] 33.8% | [16] 34.7% | [17] 49.9% | [18] 38% | [19] 17.8%
active: [8] -51.3% | [15] -0.709% | [20] -2.89%

COc1cc(-c2nc3ccc(C)cc3[nH]2)ccc1OCc1nnc(-c2ccccc2Br)o1
active: [4] -0.44%
inactive: [1] 31.4% | [2] 66.8% | [3] 79.3% | [5] 78.3% | [6] 92% | [7] 70.4% | [8] 85.2% | [9] 64.6% | [10] 76.1% | [11] 61.8% | [12] 116% | [13] 76.6% | [14] 66% | [15] 108% | [16] 63.3% | [17] 77.5% | [18] 90.3% | [19] 75.7% | [20] 62.2%

CCOC(=O)c1ccc(NC(=O)CSC(CC(=O)c2sc(Nc3ccccn3)nc2C)c2ccccc2F)cc1 (stereo not given)
inactive: [2] 34.2% | [5] 39% | [6] 11.8% | [7] 33.3% | [9] 20.2% | [12] 28.7% | [13] 12.1% | [18] 14%
active: [1] -12.5% | [3] -0.243% | [4] 0.23% | [8] -31.2% | [10] -14.8% | [11] -2.98% | [14] 2.96% | [15] -1.49% | [16] -0.285% | [17] -6.86% | [19] 6.5% | [20] 8.86%

O=C(c1ccc(Cl)cc1)C(c1c[nH]c2ccccc12)c1c[nH]c2ccccc12
active: [1] -87.6% | [2] -91.5% | [3] 9.45% | [5] -39.8% | [6] -53.4% | [7] -92.5% | [8] -66.5% | [9] -69% | [10] -59.7% | [11] -94.6% | [12] -62.2% | [13] -99.9% | [14] -90.3% | [16] -92.8% | [17] -60.7% | [18] -19.4% | [19] -84%
inactive: [4] 14.5% | [15] 58.9% | [20] 27.2%

O=C(c1ccccc1)c1ccc2nc(-c3ccccc3Br)[nH]c2c1
inactive: [4] 11.2% | [16] 12.6% | [20] 29%
active: [1] -89.9% | [2] -68.4% | [3] -2.6% | [5] -59.1% | [6] -47.5% | [7] -26.7% | [8] -93.9% | [9] -76.8% | [10] -42.8% | [11] -99.1% | [12] -77.7% | [13] -98.2% | [14] -92.8% | [15] 9.77% | [17] -65.8% | [18] -58.9% | [19] -80.3%

C#C[C@]1(O)CC[C@H]2[C@@H]3CC=C4c5sc(Nc6cc(C)cc(C)n6)nc5CC[C@]4(C)[C@H]3CC[C@@]21C
inactive: [18] 26.2%
active: [1] -52.2% | [2] -39.8% | [3] 7.69% | [4] -75.3% | [5] -49.4% | [6] -53.1% | [7] -56.8% | [8] -28.4% | [9] -14% | [10] -3.77% | [11] -65.9% | [12] 4.66% | [13] 7.43% | [14] -27.6% | [15] -73.5% | [16] 4.44% | [17] -21.9% | [19] -3.49% | [20] -20.5%

COc1ccc(C2OC[C@@]3(C)C4CC[C@]5(C)C(CC=C6C7CC(C)(C)CC[C@]7(C(=O)O)CC[C@]65C)[C@@]4(C)C[C@@H](O)[C@@H]3O2)cc1 (stereo not given in full)
inactive: [1] 94.8% | [2] 99.3% | [3] 88.8% | [4] 94.3% | [5] 96.3% | [6] 85.3% | [7] 103% | [8] 102% | [9] 52.9% | [10] 82% | [11] 57.9% | [12] 76% | [13] 56.8% | [14] 73.5% | [15] 102% | [16] 73.2% | [17] 108% | [18] 101% | [19] 74.1% | [20] 85.3%
